CtBP-E1A inh: CtBP/E1A binding inhibition; AID 651724; activity change, % (concentration not given with the values); AlphaScreen GST-E1A/His-CtBP binding, 1536-well; hits give low values; 340,000 tested, 0.49% active; in the data active = activity change below about -65%; inconclusive = mostly about -30% to -63%; also: % is scaled to controls: 0 for no effect and ±100 for the full control effect
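Protein mix (5X: 125 nM each GST-E1A, His-CtBP) was incubated with pinned compound 2 h at 37 deg C in dark, in 50 mM Tris pH 8.0 buffer with 300 mM NaCl. Glutathione donor and nickel acceptor beads followed; AlphaScreen signal read after 1 h.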
G9a inh: G9a (human) methyltransferase inhibition; AID 504332; 350,000 tested, 8.8% active; Potency, µM (series often up to 102 µM), without a hit: at the highest dose activity, negative = inhibition, actives largely listed as inhibitors; G9a H3K9 monomethylation, AlphaScreen, 2 h; Q96KQ7; also: potency is read from the fitted curve at half-maximal effect; % is scaled to controls: 0 for no effect and ±100 for the full control effect; nearly all actives have a fitted effect of over 75% in size
Target sequence (Q96KQ7 913-1193 limits assumed): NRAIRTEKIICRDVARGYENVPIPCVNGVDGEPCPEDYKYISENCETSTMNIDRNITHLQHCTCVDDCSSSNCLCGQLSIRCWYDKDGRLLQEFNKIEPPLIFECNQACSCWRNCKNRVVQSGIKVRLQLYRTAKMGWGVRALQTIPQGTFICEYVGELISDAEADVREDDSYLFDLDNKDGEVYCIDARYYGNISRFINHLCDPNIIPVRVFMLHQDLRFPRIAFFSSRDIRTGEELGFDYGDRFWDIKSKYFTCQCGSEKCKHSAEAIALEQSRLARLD
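Readings reflect AlphaScreen signal from monomethyl-H3K9 antibody detection. HMT at 20 nM; substrate b-H3K9 500 nM; cofactor SAM 20 uM; 2 h RT reaction; compounds tested as titrations in qHTS with 15 min preincubation.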
BAZ2B block: BAZ2B (human) inhibition | AlphaScreen BAZ2B-H3K14Ac peptide displacement | 360,000 tested, 4.4% active | Potency, µM (series often up to 114 µM), for inactives: at the highest dose activity change, negative = inhibition, hits mostly inhibitors; also: potency is read from the fitted curve at half-maximal effect; % is scaled to controls: 0 for no effect and ±100 for the full control effect; nearly all actives have a fitted effect of over 60% in size
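Inhibition is scored as reduced AlphaScreen emission. The BAZ2B/b-H3(5-23)K14Ac complex (50 nM each) in PBS pH 7.4, 0.01% Tween-20 meets compound (up to 110 uM) for 30 min at RT before bead addition.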
JMJD2A Tudor inh: blocks the human JMJD2A Tudor domain; AlphaScreen JMJD2A-Tudor / H3K4me3 peptide binding; Potency, µM (doses to about 114 µM), without a hit: at the top dose activity change, negative = inhibition, actives largely listed as inhibitors; 390,000 tested, 4.4% active; AID 504339; also: potency is read from the fitted curve at half-maximal effect; % is scaled to controls: 0 for no effect and ±100 for the full control effect; nearly all actives have a fitted effect of over 50% in size
HP1b binding inh: inhibitors of HP1-beta chromodomain binding to methylated histone tails | P83916 | AlphaScreen HP1-beta / biotin-H3K9me3 peptide binding | Potency, µM (titrated, usually from 114 µM), for inactives: top-dose activity change, negative = inhibition, actives largely listed as inhibitors | 390,000 tested, 0.56% active | AID 540317; also: potency is read from the fitted curve at half-maximal effect; nearly all actives have a fitted effect of over 70% in size
Target sequence (P83916 whole entry, looked up): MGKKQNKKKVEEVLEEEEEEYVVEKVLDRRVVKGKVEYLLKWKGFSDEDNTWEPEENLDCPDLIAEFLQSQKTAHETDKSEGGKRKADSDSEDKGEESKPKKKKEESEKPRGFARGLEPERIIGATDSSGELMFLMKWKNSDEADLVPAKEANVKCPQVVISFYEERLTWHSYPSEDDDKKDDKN
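Compound inhibition of the preformed complex between 50 nM HP1-beta and 50 nM biotinylated H3K9me3 peptide was read by AlphaScreen. Buffer was PBS pH 7.4 with 0.01% Tween-20. Incubations ran 30 min at room temperature, with 10 ug/mL donor/acceptor beads.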
Six1-Eya2 inh: inhibitors of human Six1/Eya2 interaction; Q15475+O00167; AlphaScreen GST-Six1/His-Eya2 binding, biochemical; hits give low values; activity change, % (concentration not given with the values); AID 651725; 360,000 tested, 0.56% active; in the data active = activity change below about -65%; inconclusive = mostly about -30% to -63%; also: % is scaled to controls: 0 for no effect and ±100 for the full control effect
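Six1/Eya2 binding was read as AlphaScreen signal after compounds were pinned into GST-Six1 plus His-tagged Eya2 (5X stock 250/500 nM) in pH 8.0 Tris/NaCl/TCEP buffer, beads added, then incubated 1 h, 37 C, dark.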
Starred values were filed as active, the others as inactive; u = inconclusive; x = not tested or not shown; [ ] = another dose, or the depositor's remark. Sampled rows, rich in hits. Any-hit rate of the full collection: about 10%. Unless noted, calls follow the shape of the dose curve; as a rule, active = well fitted inhibition curve with a large enough effect; inconclusive = small, poorly fitted or top-dose-only effect; inactive = no such curve, though single readings can be large or run the other way.

SMILES | CtBP-E1A inh | G9a inh | BAZ2B block | JMJD2A Tudor inh | HP1b binding inh | Six1-Eya2 inh
Cc1cc(C(=O)CN2C(=O)CN(C)C2=O)c(C)n1-c1cccc(S(=O)(=O)N2CCOCC2)c1 | x | -15.6% | -35.8% | -10.9% | 26.2% | -1.6
O=C(C1=C(O)C(=O)N(CCc2ccccc2)C1c1ccncc1)c1cc2ccccc2o1 (stereo not given) | -13.6 | u | -2.0% | -25.4% | 22.9% | 1.8
COc1ccccc1C(=O)OCc1c(-c2ccccc2)ncc2ccccc12 | -14.3 | x | x | -17.8% | 29.6% | -6.8
Cc1cc(CNC(=O)CC2C(=O)NCCN2Cc2ccccc2)nn1C (stereo not given) | 1.2 | 44.7µM* | -2.3% | -9.7% | 51.4% | 3.5
C=CCn1c(-c2cccc(OCC)c2)n[nH]c1=S | 0.0 | 8.91µM* | -9.2% | 22.4µM* | 37.8% | 1.9
CC1CCN(c2ccccc2NC(=O)c2ccc([N+](=O)[O-])o2)CC1 | -2.5 | 21.5% | -12.5% | -8.5% | 7.5% | -7.9
CCCC(=O)NC(c1ccccc1)c1c(O)ccc2ccccc12 (stereo not given) | x | 37.8% | -4.2% | -15.1% | 4.0% | 3.2
Cc1cc(/C=C2/NC(=O)NC2=O)c(C)n1-c1ccncc1 | -28.0 | -35.0% | -17.4% | -20.1% | -3.6% | -1.8
Oc1ccccc1CN1CCN(C(O)(c2ccccc2)c2ccccc2)CC1 | -4.8 | 35.5µM* | 50.1µM* | -16.7% | 2.4% | -7.0
Cc1cc2nc(-c3nnnn3C3CCCCC3)c(=O)[nH]c2cc1C | 5.9 | x | x | x | x | 0.1
O=C1CC(SCc2nc3ccccc3[nH]2)C(=O)N1c1ccc(Cl)cc1 (stereo not given) | -20.1 | 17.8µM* | -0.5% | -15.7% | 43.3% | -19.4
C=CCOc1c(OC)cc(/C=N/Nc2cccc(C(=O)O)c2)c(Br)c1Br | -18.9 | 10µM* | 39.8µM* | 56.2µM* | u | -5.5
COC(=O)c1c(NC(=O)CS(=O)(=O)c2ccc(C)cc2)sc2c1CCCCC2 | x | -28.8%[59 µM] | -12.2% | -24.7% | -6.7% | x
COc1ccc(N=c2ssnc2Cl)cc1 | -2.5 | 1.26µM* | 44.7µM* | -16.8%[11.4 µM] | u | 4.9
CC(C)(C)NC(=O)C(c1ccco1)N(C(=O)c1ccc(CN2CCOCC2)o1)c1ccccc1 (stereo not given) | -23.3 | 11.2µM* | 1.6% | -4.9% | 8.2% | -20.1
COc1cc(/C=N/Nc2ccc(C(=O)O)cc2)ccc1O | -13.4 | u | 50.1µM* | u | 50.1µM* | -20.5
CCc1ccccc1NC(=O)Cn1nnc(-c2nc(-c3ccc(C)cc3)no2)c1N | x | -10.3%[59 µM] | -8.0% | 0.0% | 23.3% | x
Cc1c([C@H]2[C@@H](CC#N)C2(C)C)c2ccccc2n1C | -28.1 | 5.0%[12.7 µM] | 22.4µM* | u | u | -23.9
O=C(NCc1ccncc1)Nc1ccccc1F | x | -9.4% | -2.5% | -9.5% | 36.9% | 8.2
O=C(O)c1cc(S(=O)(=O)Nc2ccc(N3CCCCC3)cc2)ccc1Cl | 5.4 | -18.3%[59 µM] | -31.9% | -29.6% | 10.0% | 1.0
CCN(CC)c1ccc(NC(=O)c2cnn(CC)c2)cc1 | -12.0 | 15.8µM* | 39.8µM* | u | u | -14.9
COc1cc([N+](=O)[O-])ccc1NC(=O)CSc1nnc(C)c(C)n1 | 0.2 | 3.7% | -22.3% | 1.4% | 41.6% | -2.0
O=C(c1cc(C2CCCCN2S(=O)(=O)c2ccc(F)cc2F)on1)N1CCOCC1 (stereo not given) | 4.2 | x | x | x | x | 0.0
COC[C@@H]1CCCN1c1ccc2c(c1)O[C@H](COCc1ccccc1)CN([C@H](C)c1ccccc1)S2(=O)=O | -5.1 | x | x | x | x | -4.9
CC(=O)CSc1ncnc2sc3c(c12)CCC(C)C3 (stereo not given) | 25.6 | 39.8µM* | 5.5% | 23.0% | 51.1% | 23.9
SMILES | CtBP-E1A inh | G9a inh | BAZ2B block | JMJD2A Tudor inh | HP1b binding inh | Six1-Eya2 inh
CCn1nc(C)c(CCN(C)C(=O)Nc2cc(OC)c(OC)c(OC)c2)c1C | x | 9.9%[59 µM] | -5.1% | -12.9% | -9.8% | x
COc1ccccc1CNC(=O)c1cc2cc(C)ccc2n1C | x | 5.0%[59 µM] | -10.0% | 0.3% | 48.0% | x
COc1ccc(N2CCN(C(=O)COC(=O)COc3cc(C)cc(C)c3)CC2)cc1 | -3.6 | 31.6µM* | u | -33.1% | -13.9% | -12.0
CC(C)CN1CCCC2(CCN(C(=O)c3cccn3C)CC2)C1 | x | -6.8%[12.7 µM] | x | x | x | x
CCCC(=O)Nc1nc(C)c(-c2csc(Nc3ccc(Cl)cc3)n2)s1 | -25.9 | 38.3%[0.501 µM] | 28.2µM* | u | u | -14.0
CN(C)c1ccc(C(CNC(=O)c2ccccc2C(F)(F)F)N2CCOCC2)cc1 (stereo not given) | x | -31.7%[59 µM] | -8.6% | -19.2% | -11.0% | x
CCCOc1ccc(C(=O)Nc2ccc3nn(-c4ccc(OC)c(Cl)c4)nc3c2)cc1 | x | 26.2%[59 µM] | 6.2% | -24.5% | 64.9% | x
COc1ccc(N2C(=O)[C@@H]3[C@H](C2=O)[C@H]2c4ccccc4C=CN2[C@@H]3C(=O)Nc2ccccc2)cc1 | -1.3 | 8.91µM* | -31.2% | u | 4.9% | -2.3
COc1cccc(-n2ccnc2SCC(=O)Nc2ccccc2F)c1 | -13.3 | -46.1% | 25.1µM* | u | u | -14.1
COc1cc2c(cc1OC)CN(C(=O)c1ccc([N+](=O)[O-])o1)CC2 | -0.2 | 56.2µM* | -31.1% | -27.1% | -4.3% | -0.5
Cc1ccc(C(=O)NC(=S)NNC(=O)COc2ccc([N+](=O)[O-])cc2)cc1 | 13.3 | 3.55µM* | 3.3% | 25.1µM* | -18.8% | -5.4
CSc1nc(SCC(=O)O)c2sc3nc(-c4ccccc4)c4c(c3c2n1)CCC4 | x | 17.8µM* | 22.4µM* | 28.2µM* | u | -2.4
O=C(CN1CCCc2ccccc21)NC(=O)NC1CCCCC1 | -9.5 | 70.8µM* | u | 31.6µM* | u | -12.6
COc1ccc(NC(=O)C2=CC(c3ccc(C)cc3)=NS(=O)(=O)N2C)cc1OC | -2.3 | u | u | u | -10.5% | -23.1

Screening results as filed in PubChem BioAssay.
